Inconclusive results are not listed. Activity calls are given as the source filed them. Calls come from the whole dose curve; as a rule, active = well fitted cell-killing curve with a large enough effect in the repeat runs; inconclusive = weak or mixed curves; inactive = no such curve, though single readings can be large or run the other way.
Experiment: qHTS assay to identify small molecule antagonists of the androgen receptor (AR) signaling pathway - cell viability counter screen (AID 743033; note: nearly all actives have a fitted effect of over 45% in size)
Conditions: AR-bla HEK293 viability, CellTiter-Glo luminescence, 16 h; series mostly up to 58.5 µM
Source text: National Center for Advancing Translational Sciences [NCATS]
NIH Chemical Genomics Center [NCGC]
U.S. Environmental Protection Agency [EPA]
National Institutes of Environmental Health Sciences [NIEHS]
National Toxicology Program [NTP]
U.S. Food and Drug Administration [FDA]
Androgen receptor (AR), a nuclear hormone receptor, plays a critical role in AR-dependent prostate cancer and other androgen related diseases. Endocrine disrupting chemicals (EDCs) and their interactions with steroid hormone receptors like AR may cause disruption of normal endocrine function as well as interfere with metabolic homeostasis, reproduction, developmental and behavioral functions. To identify the compounds that inhibit AR signaling, GeneBLAzer AR-UAS-bla-GripTite cell line (Invitrogen, Carlsbad, CA, USA) containing a beta-lactamase reporter gene under control of an Upstream Activator Sequence (UAS) stably integrated into HEK293 cells was used to screen the Tox21 10K compound library. The cytotoxicity of the Tox21 compound library against the AR-bla cell line was tested in parallel by measuring the cell viability using CellTiter-Glo assay in the same wells.
Tox21 Assay Protocol Summary:
AR-bla cells were dispensed at 2,000 cells/5 uL of assay medium per well into black wall/clear-bottom 1536-well plates using a Multidrop Combi (ThermoFisher Scientific, Waltham, MA) dispenser. After the assay plates were incubated at a 37C and 5% CO2 for 4 hr, 23 nL of compounds dissolved in DMSO, positive controls or DMSO only was transferred to the assay plate by a Pintool station (Kalypsys, San Diego, CA), followed by addition of 1 uL of agonist (R1881) in culture medium using a Bioraptr Flying Reagent Dispenser (FRD) workstation (Beckman Coulter, Indianapolis, IN, USA). The plates were incubated at a 37C and 5% CO2 for 16 h. After 1 uL of LiveBLAzerTM B/G FRET substrate was added using a Bioraptr FRD, the plates were incubated at room temperature for 2 h and fluorescence intensity was measured by an Envision plate reader (PerkinElmer, Shelton, CT). For cell viability readout that measures cytotoxicity, 4 ul/well of CellTiter-Glo reagent was added into the assay plates using a Bioraptr FRD. After 30 min incubation at room temperature, the luminescence intensity in the plates was measured using a ViewLux (PerkinElmer) plate reader.

| SMILES | outcome |
| --- | --- |
| CCc1ccc(CC)cc1 | inactive |
| C=C(C)C(=O)OCCOC1CC2CC1C1C=CCC21 (stereo not given) | inactive |
| CCCCNCC | inactive |
| NC[C@H]1O[C@H](O[C@H]2[C@H](O)[C@@H](O[C@H]3O[C@H](CO)[C@@H](O)[C@H](N)[C@H]3O)[C@H](N)C[C@@H]2N)[C@H](N)[C@@H](O)[C@@H]1O | inactive |
| C=CCON/C(CCC)=C1\C(=O)CC(C)(C)C(C(=O)OC)=C1O | inactive |
| CC1(C)C(=O)C(C)(C)C1=O | inactive |
| CCC(C)SSC(C)CC (stereo not given) | inactive |
| CC1(C)CC(N)CC(C)(C)N1 | inactive |
| CCCCCCCCCCCCCCBr | inactive |
| CCOCCOCCOC(C)=O | inactive |
| CCCCCCCOC(C)=O | inactive |
| COCc1nnc(-c2ccc[n+]([O-])c2)n1-c1c(Cl)c(Cl)cc2[nH]c(=O)c(=O)[nH]c12 | inactive |
| CC(C)(C)OC(=O)c1ccccc1C(=O)O | inactive |
| Cc1ccc(N)nc1 | inactive |
| C[C@@H]1NC(=O)[C@@H](N)CNC(=O)[C@H](C2CCNC(N)=N2)NC(=O)/C(=C/NC(N)=O)NC(=O)[C@H](CNC(=O)C[C@@H](N)CCCN)NC1=O (stereo not given in full) | inactive |
| O=Cc1ccc(C(=O)O)cc1 | inactive |
| CCN(CC)CC | inactive |
| Cc1cc(C)c(C)c(C)c1 | inactive |
| N=C(N)N | inactive |
| CCOC(=O)[C@H](CCc1ccccc1)N[C@H]1CS[C@H](c2cccs2)CN(CC(=O)O)C1=O | inactive |

| SMILES | outcome |
| --- | --- |
| Cc1ccc(OC(=O)CC(C)C)cc1 | inactive |
| NNC(=O)OCc1ccccc1 | inactive |
| NCC1CCC(C(=O)Oc2ccc(CCC(=O)O)cc2)CC1 (stereo not given) | inactive |
| C=CC(=O)OCC[N+](C)(C)C | inactive |
| O=S(=O)(O)CC(O)CCl (stereo not given) | inactive |
| O=C(OOC(=O)c1ccccc1)c1ccccc1 | inactive |
| Cc1cc(N)no1 | inactive |
| O=CN1CCCCC1 | inactive |
| CN1C(CCl)Nc2cc(Cl)c(S(N)(=O)=O)cc2S1(=O)=O (stereo not given) | inactive |
| C=CCOC(=O)CCCCCCCC | inactive |
| CN(C)CCc1c[nH]c2ccc(CS(=O)(=O)N3CCCC3)cc12 | inactive |
| CC[N+](C)(CC)CC | inactive |
| CCOc1ccccc1OCCN[C@H](C)Cc1ccc(OC)c(S(N)(=O)=O)c1 | inactive |
| CC(=O)Nc1ccc(S(=O)(=O)Nc2cc(C)on2)cc1 | inactive |
| Cc1ccc(NC(N)=O)cc1 | inactive |
| C[C@@H]1CC[C@@]2(OC1)O[C@H]1C[C@H]3[C@@H]4CC[C@H]5C[C@@H](O)CC[C@]5(C)[C@H]4CC(=O)[C@]3(C)[C@H]1[C@@H]2C | inactive |
| CCCCCCCCCCCCCC(=O)OCC | inactive |
| O=C[C@@H](O)[C@H](O)[C@H](O)CO | inactive |
| C=CCN(CC=C)CC=C | inactive |
| O=C(O)Cc1ccccc1Oc1ccc(Cl)cc1Cl | inactive |
